# HTT cytoprotect – protects HTT-Q103 PC12 cells, measured by ATP; hit rate 0.14% among 230,000; PC12 HTT-Q103 induced, cytoprotection, ATP luminescence, 40 h; AID 1471; Potency, µM (highest dose often 56.4 µM), inactives show cytoprotection (ATP increase), hits mostly activators; also: potency is read from the fitted curve at half-maximal effect; % of control where 0% means no effect; nearly all actives have a fitted effect of over 45% in size
#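 PC12 cells with ecdysone-inducible HTT exon 1 Q103-GFP, induced with 100 nM tebufenozide and co-treated with library compounds in a dose series (1536-well, 1500 cells/well). Cytoprotection read as ATP content by ATPlite luminescence.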
# PNC assembly inh – inhibitors of perinucleolar compartment assembly; PC3M PTB-GFP, PNC prevalence imaging, 16 h; stronger effect = lower value; activity change (PNC), negative = inhibition, % at 10 µM; hit rate 3.1% among 140,000; AID 2417;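 active = readout at or below -70, meaning at least 70% loss of cells showing the perinucleolar compartment, a nuclear body marking cancer cells; inconclusive = readout between -30 and a set limit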;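 also: plate controls were DMSO wells for no effect and camptothecin positive control wells for full effect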
#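 Compounds are pinned in duplicate onto adhered PC3M cells stably expressing GFP-tagged PTB and incubated 16 h at 37 C. Cells are then fixed, nuclei stained with Hoechst, and PNC-positive cells counted.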
# HttQ103 aggreg – inhibitors of mutant huntingtin aggregate formation in PC12 cells; PC12 HttQ103-GFP aggregates, Acumen cytometry, 40 h; Potency, µM (top dose mostly 46.1 µM), for the others: top-dose activity change, negative = inhibition, usual class: inhibitors; hit rate 1.1% among 220,000; also: potency is read from the fitted curve at half-maximal effect; % is scaled to controls: 0 for no effect and ±100 for the full control effect; nearly all actives have a fitted effect of over 60% in size
#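 Aggregate formation scored by laser-scanning cytometer (488 excitation, 500–530 emission) in lysed PC12 cells expressing Q103-GFP after 100 nM tebufenozide induction; library tested in dose series, with ATPLite reagent added in the multiplex.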
# Numbers without * were called inactive; ? = inconclusive; . = no result shown; [ ] = dose if it differs, or a comment. This excerpt belongs to a sample that is enriched for hits. Unless noted, calls follow the shape of the dose curve; as a rule, active = well fitted curve in the direction sought with a large enough effect; inconclusive = small, poorly fitted or top-dose-only effect, or another doubt; inactive = no such curve, though single readings can be large; an effect the other way counts as inactive or inconclusive.
SMILES,HTT cytoprotect,PNC assembly inh,HttQ103 aggreg
COCCN1C(=O)c2ccc(C(=O)O)cc2C1=O,-3%,20,2%
CCCN1C2CCCC1CC(NC(=O)Nc1cccc(C(C)=O)c1)C2 (configuration not stated),27%[10 µM],?,8%
C=CCNC(=O)CN1CCC(n2nnc3cc(C(F)(F)F)ccc32)CC1,8%[10 µM],.,19%[9.22 µM]
CCCC(=O)NC(=S)Nc1ccc(Cl)cn1,-21%,38,22%
NNC(=O)c1ccc2ccccc2n1,-54%,.,-25%
O=C(C1CC1)N1CCC(c2nc(-c3ccc(S(=O)(=O)NCC4CCCO4)cc3)no2)CC1 (configuration not stated),-11%[10 µM],32,?
O=C(CNC(=O)c1ccco1)OCc1ccc(Cl)cc1,2%,-81*,-13%
O=C(Nc1ccc(F)cc1)Nc1cc(OCC(F)(F)F)cc(OCC(F)(F)F)c1,-67%[10 µM],17,3.5µM*
CCN(CC)S(=O)(=O)c1ccc(N2CCOCC2)c(NC(=O)COc2ccc(C#N)cc2)c1,-6%[10 µM],.,-5%[9.22 µM]
O=C(O)CCCn1cc(NC(=O)COc2ccc([N+](=O)[O-])cc2)cn1,-26%,.,-13%
O=C(NNC(=O)c1ccc(F)cc1F)c1ccc2c(c1)OCO2,-4%[10 µM],.,22%
CCOC(=O)c1sc2nccc(N(C)C)c2c1N=CN(C)C,-13%,-12,?
Cc1nn(-c2ccccc2)c(Cl)c1C(=O)NCCN(C)C,-3%,.,0%
CC(=O)C(C)Oc1ccc2c3c(c(=O)oc2c1)CCCCC3 (configuration not stated),8%[10 µM],?,-12%
CCc1nnc(NC(=O)CCNC(=O)c2ccccc2Cl)s1,-22%,.,15%
CCOC(=O)Cc1c(C)nc2c(-c3ccc(Cl)cc3)c(C)[nH]n2c1=O,-68%,43,18µM*
O=C(CN1CCN(Cc2ccccc2)C1=O)NCc1ccc(Cl)cc1,?,35,-1%
OCCNc1nc(Nc2ccccc2)nc2ccccc12,-4%[10 µM],-119*,?
CC(Oc1ccccc1Cl)c1nnc(N)s1 (configuration not stated),10%,-117*,-5%
Cc1ccc(S(=O)(=O)N2c3ccccc3OCC2C(C)(C)C)cc1 (configuration not stated),-16%[10 µM],-100*,-24%
CCOC(=O)C(Sc1nn(C)c(=S)s1)C(C)=O (configuration not stated),-53%[10 µM],?,?
CCOc1cc(/C=N/n2c(C)nnc2C)ccc1O,15%[10 µM],.,-10%[9.22 µM]
O=C(/C=C/c1cccs1)Nc1nc(-c2ccccc2)cs1,-21%[10 µM],15,35µM*
OC(COCc1ccc(Cl)cc1)CN1CCc2ccccc2C1 (configuration not stated),34%[10 µM],11,-1%
O=C(NCC1CCCO1)c1cccc(N2CCCC2=O)c1 (configuration not stated),9%[1.9 µM],-2,-8%
SMILES,HTT cytoprotect,PNC assembly inh,HttQ103 aggreg
O=C(C1CCCN(S(=O)(=O)c2cnc[nH]2)C1)N1CC(=O)N(CCc2ccccc2)C(=O)C1 (configuration not stated),-6%[10 µM],-119*,19%
Cc1nc2ncnn2c(C)c1CCC(=O)Nc1ccc(S(=O)(=O)N2CCCCCC2)cc1,-4%,-94*,-12%
CC(=O)C1=C(O)CC(c2ccccc2)CC1=NCCc1c(C)[nH]c2ccc(C)cc12 (configuration not stated),.,-119*,2%
CC1=C(C(=O)Nc2ccccc2)C(c2ccco2)C(C#N)=C(SCC(=O)Nc2cccc(C)c2C)N1 (configuration not stated),10%[1.9 µM],-82*,8%
CCn1c2ccccc2c2nnc(SCC(=O)Nc3ccc4c(c3)OCO4)nc21,-7%,?,-23%
CCCn1c(SCC(=O)NCc2ccc(C)cc2)n[nH]c1=O,.,.,18%
Cc1ccc(C2=NC(C(F)(F)F)(C(F)(F)F)c3c(n(-c4ccc(F)cc4)c(=O)[nH]c3=O)N2)cc1,3%[10 µM],25,?
COc1cccc(/C=N/NC(=O)C[n+]2ccccc2)c1O,10%[10 µM],1,11%
CC(=O)c1sc(N/N=C\c2ccc(Br)cc2)nc1C,-3%[10 µM],49,-11%
COCCn1c(SCC(=O)Nc2nnc(C)s2)nnc1-c1cc2ccccc2cc1O,-25%,-91*,2%
N#CC1(C#N)C2=C(CCCC2)NC(c2ccccc2)C1(C#N)C#N (configuration not stated),-12%,5,26%
Cc1ccc(/C=C/c2nc3ccccc3c(=O)n2CCc2ccccc2)cc1,1%[10 µM],-83*,-17%
CCCCn1c(=O)[nH]c(=O)c2c1nc(-c1ccc(C)c([N+](=O)[O-])c1)n2CC,-49%,.,27%
CCOC(=O)N1CCN(c2cc(N)c([N+](=O)[O-])cc2F)CC1,2%,-22,-12%
O=C(c1cncc(Br)c1)N1CCc2ccccc2C1,14%[10 µM],?,10µM*
Cn1c(C(=O)N2CCc3ccccc3C2)cc2oc3ccccc3c21,0%[10 µM],-119*,?
O=C(NCc1ccc2c(c1)OCO2)C12CN(Cc3ccccc3)CC1C(c1cccc([N+](=O)[O-])c1)=NO2 (configuration not stated),-1%[10 µM],-87*,7%
Cc1ccc(C(=O)C(C)N(C(=O)c2ccc(Cl)cc2Cl)N2C(=O)CCCC2=O)cc1 (configuration not stated),-34%[1.9 µM],.,11µM*
COc1cc(NC(=O)COC(C)=O)cc(OC)c1OC,-6%,.,2%
CCN(CC)c1ccc(/C=N/N2CCN(Cc3ccc(C)cc3)CC2)c(O)c1,-14%,?,0.63µM*
CN(C(=O)c1cccs1)c1ccc(OCC(=O)Nc2ccc(C(=O)O)cc2)cc1,0.89µM*,.,?
CCC(=O)NC(c1cccs1)c1cc(Cl)c2cccnc2c1O (configuration not stated),5%[10 µM],.,-2%[9.22 µM]
CCOC(=O)/C=c1\s/c(=C\c2c(OC)ccc3ccccc23)c(=O)n1CC(=O)NCC1CCCO1 (configuration not stated),-86%,5,-3%
CC(C)(C)NC(=O)Cn1c(SCC(=O)N2CCCCCC2)nc2ccccc21,18%[10 µM],-92*,18%
Cc1cc(/C=C2\NC(=S)N(C)C2=O)ccc1N1CCCC1,-19%,.,-12%
SMILES,HTT cytoprotect,PNC assembly inh,HttQ103 aggreg
Cc1ccc(S(=O)(=O)Cn2nnnc2C(CC(C)C)N2CCN(c3ccc(F)cc3)CC2)cc1 (configuration not stated),2%,-115*,1%
O=C1CCCN1c1ccc(S(=O)(=O)N2CCCCC2)cc1[N+](=O)[O-],-2%[10 µM],.,-2%[9.22 µM]
O=C1CCCN1c1ccc(S(=O)(=O)Oc2cccc(Cl)c2)cc1[N+](=O)[O-],-34%,-106*,-18%
COc1ccccc1-c1nnc(SCC(=O)O)n1-c1ccc(C)cc1,5%[10 µM],.,-3%[9.22 µM]
COc1ccc(/C(O)=C2\C(=O)C(=O)N(c3cc(C)on3)C2c2ccccc2OC)cc1 (configuration not stated),-11%,-14,1%
Cc1ccc(N(C(=O)CNC(=O)c2ccco2)C(C(=O)NC2CCCC2)c2cccnc2)cc1C (configuration not stated),5%,45,16%
N#Cc1nc(-c2cccc3ccccc23)oc1N1CCCCC1,-21%[0.074 µM],49,10%
O=C(CC1C(=O)NCCN1Cc1ccc(-c2ccccc2)cc1)NC1CCC1 (configuration not stated),-1%[10 µM],.,-9%[9.22 µM]
O=C1CN(CC(=O)NC(=O)NCc2ccccc2)CCN1,-5%[10 µM],16,8%
